Test results reported in PubChem BioAssay.

Experiment: Primary imaging screen for DUSP6 inhibitors that restore phospho-Erk in transfected HeLa cells, chemical complementation (AID 609)
Settings: HeLa MKP-3 transfected, phospho-Erk imaging KS statistic; measured here: nuclear c-Myc green intensity z-score; at 10 µM; cells stimulated with TPA for 15 min

Row | SMILES | z-score
1 | CCOC(=O)c1c(-c2cccs2)csc1NC(=O)CCCC(=O)O | -0.304
2 | Fc1ccc(-c2cnc[nH]2)cc1 | 0.681
3 | CCOC(=O)c1[nH]c2ccc(Br)cc2c1NC(=O)CNC | 0.821
4 | COc1ccc(C2(CN(C(C)=O)C(C)=O)CCCC2)cc1OC | 1.01
5 | COc1ccccc1C1C(C#N)=C(N)Oc2cc(C)n(Cc3ccccn3)c(=O)c21 (stereo not drawn) | -0.155
6 | Cc1ccc(C(=O)/C=C/Nc2cccc(O)c2)cc1 | -0.594
7 | O=C(C1CC1(c1ccccc1)c1ccccc1)N1CCOCC1 (stereo not drawn) | -1.65
8 | COC(=O)CNC(=O)c1c(C)cc(=O)oc1C | -0.128
9 | COc1ccc(CCn2c(=N)c(C(=O)NCc3ccco3)cc3c(=O)n4ccccc4nc32)cc1 | 0.0165
10 | Nc1nc(NC(=O)c2cccs2)nn1-c1ccccc1 | 0.834
11 | Cc1c(O)c(CN2CCCC(C)C2)cc2c3c(c(=O)oc12)CCC3 (stereo not drawn) | 2
12 | COc1ccc(CCn2c(=N)c(C#N)cc3c(=O)n4ccccc4nc32)cc1 | -0.331
13 | Cn1c(SCC(=O)N2CCOCC2)nnc1-c1cccc(NC(=O)c2ccccc2F)c1 | 0.78
14 | O=C(NC1CCS(=O)(=O)C1)c1c(NC(=O)C2COc3ccccc3O2)sc2c1CCCC2 (stereo not drawn) | -1.93
15 | COC(=O)C(NC(C)=O)(Nc1nc2ccc(S(C)(=O)=O)cc2s1)C(F)(F)F (stereo not drawn) | 0.631
16 | COc1ccc2c(c1)C1(C)CC(C)(C)N2C(=O)N1c1ccccc1 (stereo not drawn) | -1.42
17 | CCCCCn1c2nc3ccccc3nc2c2c(=O)n(CC(C)C)cnc21 | 2.75
18 | Nc1nnnn1/N=C/c1ccccn1 | -1.1
19 | Cc1nnc2n(-c3ccccc3)c(=O)c3c4c(sc3n12)CCCC4 | -0.18
20 | CCc1nc2sc3c(c2c(=O)o1)CCCC3 | -1.28

Row | SMILES | z-score
21 | CCOC(=O)CNC(=O)Nc1ccccc1C(=O)OC | 0.241
22 | COc1ccc(C(=O)NCCCCCC(=O)O)cc1OC | -0.271
23 | CCOC(=O)C1=C(CSc2nc(C)cc(C)c2C#N)OC(N)=C(C#N)C1c1cccs1 (stereo not drawn) | -1.39
24 | COc1cc(NC(=O)NC(C)(C(F)(F)F)C(F)(F)F)cc(OC)c1OC | -0.586
25 | COC(=O)C(NC(C)=O)(Nc1ccccn1)C(F)(F)F (stereo not drawn) | -0.933
26 | CC1(C)CNC(=O)c2sc(N3CCOCC3)nc2C1 | 0.266
27 | CCOC(=O)c1ccc(CC2S/C(=C(\C#N)C(C)=O)NC2=O)cc1 (stereo not drawn) | -0.573
28 | CC(=Nc1cccc(O)c1)c1sc2ccccc2c1O | 0.631
29 | COc1cccc(N2C(=O)C(O)=C(C(C)=O)C2c2ccc(OC)c(OC)c2)c1 (stereo not drawn) | -0.212
30 | O=S(=O)(c1ccc2ccccc2c1)N(CC(O)CN1CCOCC1)c1ccccc1 (stereo not drawn) | 1.41
31 | Cc1c(O)c(CN2CCCCC2)cc2c3c(c(=O)oc12)CCC3 | -1.04
32 | O=S(=O)(NCc1cccnc1)c1cccc2nsnc12 | 1.61
33 | Cc1cc(O)c(C(C)C)cc1N=C1CSC(=O)N1 | -0.53
34 | Cc1nc2sc(C#N)c(N)c2c2c1CCCC2 | 2.17
35 | N#C/C(C(=O)N1CCOCC1)=C1/SC(Cc2ccccc2)C(=O)N1c1ccccc1 (stereo not drawn) | 1.02
36 | CN(CC(O)COc1ccc(OCC(O)CN(C)C2CCCCC2)cc1)C1CCCCC1 (stereo not drawn) | 0.402
37 | Cn1c(=O)[nH]c(=O)c2c1nc(N(CCO)Cc1ccccc1)n2Cc1ccccc1Cl | -1.16
38 | Cc1nn(-c2ccccc2)c2c1C(=O)NC(=O)C(C)(C)C2 | 1.24
39 | Cc1ccc(-n2ncc3c(N4CCN(c5ccccc5)CC4)ncnc32)c(C)c1 | -0.19

Same assay, conditions: HeLa MKP-3 transfected, phospho-Erk imaging KS statistic; measured here: nuclear pErk red intensity z-score; at 10 µM; stronger effect = higher value; cells stimulated with TPA for 15 min

Row | SMILES | z-score
40 | CCOC(=O)c1c(-c2cccs2)csc1NC(=O)CCCC(=O)O | -0.262
41 | Fc1ccc(-c2cnc[nH]2)cc1 | -1.47
42 | CCOC(=O)c1[nH]c2ccc(Br)cc2c1NC(=O)CNC | 0.769
43 | COc1ccc(C2(CN(C(C)=O)C(C)=O)CCCC2)cc1OC | -1.44
44 | COc1ccccc1C1C(C#N)=C(N)Oc2cc(C)n(Cc3ccccn3)c(=O)c21 (stereo not drawn) | -0.154
45 | Cc1ccc(C(=O)/C=C/Nc2cccc(O)c2)cc1 | 0.929
46 | O=C(C1CC1(c1ccccc1)c1ccccc1)N1CCOCC1 (stereo not drawn) | -0.311
47 | COC(=O)CNC(=O)c1c(C)cc(=O)oc1C | -1.37
48 | COc1ccc(CCn2c(=N)c(C(=O)NCc3ccco3)cc3c(=O)n4ccccc4nc32)cc1 | -1.15
49 | Nc1nc(NC(=O)c2cccs2)nn1-c1ccccc1 | 1.83
50 | Cc1c(O)c(CN2CCCC(C)C2)cc2c3c(c(=O)oc12)CCC3 (stereo not drawn) | 1.18
51 | COc1ccc(CCn2c(=N)c(C#N)cc3c(=O)n4ccccc4nc32)cc1 | -0.629
52 | Cn1c(SCC(=O)N2CCOCC2)nnc1-c1cccc(NC(=O)c2ccccc2F)c1 | -0.11
53 | O=C(NC1CCS(=O)(=O)C1)c1c(NC(=O)C2COc3ccccc3O2)sc2c1CCCC2 (stereo not drawn) | 0.35
54 | COC(=O)C(NC(C)=O)(Nc1nc2ccc(S(C)(=O)=O)cc2s1)C(F)(F)F (stereo not drawn) | 0.313
55 | COc1ccc2c(c1)C1(C)CC(C)(C)N2C(=O)N1c1ccccc1 (stereo not drawn) | -0.582
56 | CCCCCn1c2nc3ccccc3nc2c2c(=O)n(CC(C)C)cnc21 | 1.53
57 | Nc1nnnn1/N=C/c1ccccn1 | -0.159
58 | Cc1nnc2n(-c3ccccc3)c(=O)c3c4c(sc3n12)CCCC4 | 0.377
59 | CCc1nc2sc3c(c2c(=O)o1)CCCC3 | 1.35

Row | SMILES | z-score
60 | CCOC(=O)CNC(=O)Nc1ccccc1C(=O)OC | -0.382
61 | COc1ccc(C(=O)NCCCCCC(=O)O)cc1OC | 0.551
62 | CCOC(=O)C1=C(CSc2nc(C)cc(C)c2C#N)OC(N)=C(C#N)C1c1cccs1 (stereo not drawn) | -0.564
63 | COc1cc(NC(=O)NC(C)(C(F)(F)F)C(F)(F)F)cc(OC)c1OC | 1.46
64 | COC(=O)C(NC(C)=O)(Nc1ccccn1)C(F)(F)F (stereo not drawn) | -0.0238
65 | CC1(C)CNC(=O)c2sc(N3CCOCC3)nc2C1 | 1.71
66 | CCOC(=O)c1ccc(CC2S/C(=C(\C#N)C(C)=O)NC2=O)cc1 (stereo not drawn) | 0.337
67 | CC(=Nc1cccc(O)c1)c1sc2ccccc2c1O | -1.52
68 | COc1cccc(N2C(=O)C(O)=C(C(C)=O)C2c2ccc(OC)c(OC)c2)c1 (stereo not drawn) | 0.653
69 | O=S(=O)(c1ccc2ccccc2c1)N(CC(O)CN1CCOCC1)c1ccccc1 (stereo not drawn) | -0.234
70 | Cc1c(O)c(CN2CCCCC2)cc2c3c(c(=O)oc12)CCC3 | -0.433
71 | O=S(=O)(NCc1cccnc1)c1cccc2nsnc12 | 0.356
72 | Cc1cc(O)c(C(C)C)cc1N=C1CSC(=O)N1 | 0.0977
73 | Cc1nc2sc(C#N)c(N)c2c2c1CCCC2 | -1.05
74 | N#C/C(C(=O)N1CCOCC1)=C1/SC(Cc2ccccc2)C(=O)N1c1ccccc1 (stereo not drawn) | 0.783
75 | CN(CC(O)COc1ccc(OCC(O)CN(C)C2CCCCC2)cc1)C1CCCCC1 (stereo not drawn) | 1.26
76 | Cn1c(=O)[nH]c(=O)c2c1nc(N(CCO)Cc1ccccc1)n2Cc1ccccc1Cl | -0.515
77 | Cc1nn(-c2ccccc2)c2c1C(=O)NC(=O)C(C)(C)C2 | 0.796
78 | Cc1ccc(-n2ncc3c(N4CCN(c5ccccc5)CC4)ncnc32)c(C)c1 | 1.79
